Experimental findings from the antibiotic and cytotoxicity screens of Wong et al. (2023) are described below.

Screen size: about 39,000 compounds; about 3,300 (8.5%) were called active. What follows is part of a selection rich in actives, with near analogues and random picks from the rest.

In the test the test system is HepG2. The test is described as follows: cytotoxicity call (relative viability < 0.9). The note with it: 10 µM.
Regarding `C[C@H]1CN([C@@H](C)CO)C(=O)c2cc(NC(=O)Nc3ccc(F)cc3)ccc2O[C@@H]1CN(C)C(=O)Nc1ccc(C(F)(F)F)cc1`, the cytotoxicity call is “inactive”. Consider `C[C@@H]1CN(S(=O)(=O)N2CCN(C(=O)c3[nH]nc4ccccc34)CC2)C[C@H](C)O1`, for which the cytotoxicity call was “inactive”. For the molecule `C[C@H](CO)N1C[C@H](C)[C@@H](CN(C)Cc2ccc(C(=O)Nc3ccccc3N)cc2)Oc2c(NC(=O)c3nc4ccccc4s3)cccc2C1=O`, the cytotoxicity call is “active”.

For `COc1ccc(CN(C)C[C@H]2OCCCC[C@H](C)Oc3ccc(NC(=O)Nc4ccc5c(c4)OCO5)cc3C(=O)N([C@H](C)CO)C[C@H]2C)cc1`, the cytotoxicity call was “inactive”.

As to `O=C(C[C@H]1CC[C@H]2[C@@H](COC[C@@H](O)CN2Cc2cc(F)ccc2F)O1)N[C@H]1CCN(Cc2ccccc2)C1`, the cytotoxicity call is “active”.

Take `COc1cc2nc(N3CCN(C(=O)C4CCCO4)CC3)nc(N)c2cc1OC.Cl` (stereo not given): the cytotoxicity call is “active”.

With `C[C@@H]1CN([C@@H](C)CO)C(=O)c2cc(NS(=O)(=O)c3cccs3)ccc2O[C@H]1CN(C)S(=O)(=O)c1ccc(F)cc1`, the cytotoxicity call is “inactive”. Then `C[C@@H]1CCCCO[C@H](CN(C)S(=O)(=O)c2ccccc2)[C@@H](C)CN([C@@H](C)CO)C(=O)c2cc(NC(=O)Nc3ccc(C(F)(F)F)cc3)ccc2O1`, with “inactive”. For the molecule `C[C@H](CO)N1C[C@H](C)[C@@H](CN(C)Cc2ccc(C(=O)O)cc2)OCCCC[C@H](C)Oc2ccc(NC(=O)Nc3cccc4ccccc34)cc2C1=O`, the cytotoxicity call is “inactive”. Turning to `O=C1C=CC(=O)N1c1ccc(O)cc1`, the cytotoxicity call was “active”. In the case of `C[C@@H]1CN([C@@H](C)CO)C(=O)c2cccc(NS(C)(=O)=O)c2O[C@@H]1CN(C)C(=O)Nc1ccc(F)cc1`, the cytotoxicity call was “inactive”. As for `COc1cc2c(cc1OC)Cc1cc(OC)c(OC)cc1Cc1cc(OC)c(OC)cc1C2`, the cytotoxicity call is “inactive”. Then `COc1cccc(S(=O)(=O)Nc2ccc3c(c2)C(=O)N(C)C[C@@H](OC)[C@@H](C)CN(C(=O)Cc2cccnc2)[C@@H](C)CO3)c1`, with “inactive”; and `COc1ccc(S(=O)(=O)N(C)C[C@H]2Oc3ccc(NS(=O)(=O)c4ccc(F)cc4)cc3CC(=O)N([C@H](C)CO)C[C@@H]2C)cc1`, with “inactive”; and `C[C@@H]1CCCCO[C@H](CN(C)C(=O)NC2CCCCC2)[C@@H](C)CN([C@@H](C)CO)C(=O)c2cc(NS(=O)(=O)c3ccccc3)ccc2O1`, with “inactive”. Then `C[C@H]1CCCCO[C@H](CN(C)C(=O)CCC(F)(F)F)[C@@H](C)CN([C@@H](C)CO)C(=O)c2cc(NS(=O)(=O)c3ccc(F)cc3)ccc2O1`, with “inactive”; and `C[C@H]1O[C@@H](n2cc(F)c(=O)[nH]c2=O)[C@H](O)[C@@H]1O`, with “inactive”; and `COc1ccc(S(=O)(=O)Nc2ccc3c(c2)CC(=O)N([C@@H](C)CO)C[C@@H](C)[C@H](CN(C)Cc2ccc(-c4ccccc4)cc2)O3)cc1`, with “active”. Turning to `Cc1ccc(S(=O)(=O)Nc2ccc3c(c2)C(=O)N([C@@H](C)CO)C[C@@H](C)[C@@H](CN(C)S(=O)(=O)c2ccc(F)cc2)O3)cc1`, the cytotoxicity call was “inactive”. Then `COc1ccc(C#Cc2cnc3c(c2)C(=O)N([C@@H](C)CO)C[C@H](C)[C@H](CN(C)C(=O)CC2CC2)O3)cc1`, with “inactive”; and `CCN(CC)C(=O)C(C#N)=Cc1cc(O)c(O)c([N+](=O)[O-])c1`, with “inactive”; and `COCC(=O)Nc1ccc2c(c1)C(=O)N(C)C[C@H](OC)[C@H](C)CN(Cc1cccc(F)c1)[C@@H](C)CO2`, with “inactive”. For the molecule `C[C@@H]1CN([C@@H](C)CO)C(=O)c2cccc(NC(=O)Nc3ccc(C(F)(F)F)cc3)c2O[C@H]1CN(C)Cc1ccc(C(F)(F)F)cc1`, the cytotoxicity call was “active”. Regarding `COc1ccc(NC(=O)Nc2ccc3c(c2)C(=O)N([C@H](C)CO)C[C@H](C)[C@H](CN(C)S(=O)(=O)c2ccc(Cl)cc2)OCCCC[C@H](C)O3)cc1`, the cytotoxicity call is “inactive”. With `NCCC[C@H](NC(=O)[C@@H]1CCCN1C(=O)[C@@H]1CSSC[C@H](N)C(=O)N[C@@H](Cc2ccc(O)cc2)C(=O)N[C@@H](Cc2ccccc2)C(=O)N[C@@H](CCC(N)=O)C(=O)N[C@@H](CC(N)=O)C(=O)N1)C(=O)NCC(N)=O`, the cytotoxicity call was “active”.

With `C[C@H]1CCCCO[C@H](CN(C)Cc2ccc3c(c2)OCO3)[C@@H](C)CN([C@@H](C)CO)C(=O)c2cc(NS(=O)(=O)c3ccc(Cl)cc3)ccc2O1`, the cytotoxicity call was “inactive”. As to `NCc1cccc2c1OCC2`, the cytotoxicity call was “inactive”. In the case of `C[C@@H]1CCCCO[C@@H](CN(C)C(=O)C2CCCCC2)[C@@H](C)CN([C@@H](C)CO)C(=O)c2cc(NS(=O)(=O)c3ccc(Cl)cc3)ccc2O1`, the cytotoxicity call is “inactive”. With `CC(C)NC(=O)Nc1ccc2c(c1)CC(=O)N([C@H](C)CO)C[C@@H](C)[C@H](CN(C)Cc1ccc(Oc3ccccc3)cc1)O2`, the cytotoxicity call was “inactive”. Take `COc1ccc(S(=O)(=O)Nc2ccc3c(c2)CC(=O)N([C@@H](C)CO)C[C@H](C)[C@H](CN(C)Cc2ccc(-c4ccccc4)cc2)O3)cc1`: the cytotoxicity call is “active”. As to `C[C@@H]1CN([C@@H](C)CO)C(=O)c2cccc(NC(=O)c3nc4ccccc4s3)c2O[C@H]1CN(C)CC1CCCCC1`, the cytotoxicity call was “inactive”. Take `C[C@@H]1CCCCO[C@@H](CN(C)S(=O)(=O)c2ccc(Cl)cc2)[C@@H](C)CN([C@H](C)CO)C(=O)c2cc(NC(=O)CCC(F)(F)F)ccc2O1`: the cytotoxicity call is “inactive”. Regarding `O=C(O)CCCNc1n[nH]c(=O)[nH]c1=O`, the cytotoxicity call was “inactive”.

Regarding `C[C@H]1CN([C@@H](C)CO)C(=O)Cc2cc(NS(=O)(=O)c3ccc(Cl)cc3)ccc2O[C@H]1CN(C)Cc1ccc(Cl)c(Cl)c1`, the cytotoxicity call is “active”. Then `COc1ccc(NC(=O)N(C)C[C@@H]2OCCCC[C@@H](C)Oc3ccc(NC(=O)Cc4ccccc4)cc3C(=O)N([C@H](C)CO)C[C@@H]2C)cc1`, with “inactive”; and `c1ccc(-c2nc(C34CC5CC(CC(C5)C3)C4)cs2)cc1`, with “inactive”. For the molecule `C[C@H](CO)N1C[C@H](C)[C@@H](CN(C)C(=O)NC2CCCCC2)Oc2ccc(NS(C)(=O)=O)cc2CC1=O`, the cytotoxicity call was “inactive”.

With `C[C@H](CO)N1C[C@H](C)[C@H](CN(C)Cc2ccc(C(=O)O)cc2)Oc2ccc(NC(=O)Nc3cccc4ccccc34)cc2C1=O`, the cytotoxicity call was “inactive”. With `COC(=O)[C@H](Cc1ccccc1)N1C[C@](C)(OC(C)C)O[C@@H](CCn2cc(COc3ccccc3/C=C(C)/C=C/C(=O)NO)nn2)[C@@H]1/C=C/C1CC1`, the cytotoxicity call was “inactive”. Consider `C[C@H]1CC=CC[C@@H](c2ccc3c(c2)OCO3)NC(=O)[C@H](Cc2ccccc2)N(C)C(=O)c2ccccc2O1`, for which the cytotoxicity call is “inactive”. Consider `CC(C)NC(=O)N(C)C[C@@H]1Oc2ccc(NS(=O)(=O)c3ccc(Cl)cc3)cc2CC(=O)N([C@@H](C)CO)C[C@H]1C`, for which the cytotoxicity call was “inactive”. For `CCCNC(=O)Nc1ccc2c(c1)OC[C@H](C)N(Cc1ccc(-c3ccccn3)cc1)C[C@@H](C)[C@@H](OC)CN(C)C2=O` the value was “inactive”.

Take `COCC#Cc1cnc2c(c1)C(=O)N([C@H](C)CO)C[C@H](C)[C@@H](CN(C)C(=O)Nc1ccc(OC)cc1)O2`: the cytotoxicity call is “inactive”.

With `COc1ccc(S(=O)(=O)N(C)C[C@@H]2Oc3ccc(NS(=O)(=O)c4ccccc4)cc3CC(=O)N([C@H](C)CO)C[C@H]2C)cc1`, the cytotoxicity call is “inactive”. Take `COc1ccc(S(=O)(=O)N(C)C[C@H]2Oc3c(cccc3N(C)C)C(=O)N([C@@H](C)CO)C[C@@H]2C)cc1`: the cytotoxicity call is “inactive”.

Turning to `Cc1ccc(S(=O)(=O)N(C)C[C@H]2OCCCC[C@@H](C)Oc3ccc(NC(=O)Nc4c(C)noc4C)cc3C(=O)N([C@H](C)CO)C[C@H]2C)cc1`, the cytotoxicity call was “inactive”. Regarding `C[C@@H]1CN([C@@H](C)CO)C(=O)Cc2cc(NC(=O)Nc3ccc4c(c3)OCO4)ccc2O[C@@H]1CN(C)Cc1ccc(C(F)(F)F)cc1`, the cytotoxicity call is “inactive”. For `C[C@@H]1CN([C@@H](C)CO)C(=O)Cc2cc(NS(=O)(=O)c3ccc(Cl)cc3)ccc2O[C@H]1CN(C)Cc1ccc(C(F)(F)F)cc1` the value was “inactive”; for `CCOC(=O)C(C)(C)Oc1ccc(Cl)cc1`, “inactive”; for `C[C@@H]1CN([C@@H](C)CO)C(=O)c2cc(NC(=O)Nc3ccc(C(F)(F)F)cc3)ccc2O[C@@H](C)CCCCO[C@@H]1CN(C)C(=O)NC1CCCCC1`, “inactive”. As for `C[C@H]1CN([C@@H](C)CO)C(=O)c2cc(NC(=O)Nc3ccc4c(c3)OCO4)ccc2O[C@@H]1CN(C)C(=O)Nc1ccc(C(F)(F)F)cc1`, the cytotoxicity call was “inactive”. Regarding `COc1ccc(CN(C)C[C@H]2OCCCC[C@@H](C)Oc3ccc(NS(=O)(=O)c4c(C)noc4C)cc3C(=O)N([C@H](C)CO)C[C@@H]2C)cc1`, the cytotoxicity call is “inactive”.

As to `C[C@@H]1CN([C@@H](C)CO)S(=O)(=O)c2ccc(-c3cccnc3)cc2O[C@H]1CN(C)C(=O)c1cccc(F)c1`, the cytotoxicity call is “inactive”. Turning to `CC(C)NC(=O)N(C)C[C@H]1OCc2cn(nn2)CCCC(=O)N([C@H](C)CO)C[C@@H]1C`, the cytotoxicity call is “inactive”.

Take `Cc1ccc(S(=O)(=O)N(C)C[C@@H]2OCCCC[C@@H](C)Oc3ccc(NC(=O)C4CCCCC4)cc3C(=O)N([C@H](C)CO)C[C@H]2C)cc1`: the cytotoxicity call was “inactive”. For `CN(C)Cc1cn(CC[C@H]2CC[C@@H](NC(=O)Cc3cccnc3)[C@@H](CO)O2)nn1` the value was “inactive”; for `O=C1/C(=C/C=C/c2ccco2)CCC/C1=C\C=C\c1ccco1`, “inactive”; for `COc1ccc(S(=O)(=O)N2C[C@@H](O)COC[C@H]3O[C@H](CC(=O)N[C@@H]4CCN(Cc5ccccc5)C4)CC[C@@H]32)cc1`, “inactive”. For `CS(=O)(=O)N1CCc2ccc(N)cc2C1`, the cytotoxicity call is “inactive”. In the case of `C[C@@H]1CCCCO[C@@H](CN(C)C(=O)Nc2ccccc2)[C@H](C)CN([C@@H](C)CO)C(=O)c2cc(NS(=O)(=O)c3ccccc3)ccc2O1`, the cytotoxicity call was “inactive”. Turning to `COc1cc(/C=C/C(=O)N2CCC=CC2=O)cc(OC)c1OCCOCCOCCOCCC(=O)OC(C)(C)C`, the cytotoxicity call is “active”. Consider `C[C@@H]1CN([C@@H](C)CO)C(=O)c2cc(NC(=O)CCCCCC(=O)Nc3ccccc3N)ccc2O[C@H]1CN(C)CC1CCCCC1`, for which the cytotoxicity call was “inactive”. For `C[C@@H]1CCCCO[C@H](CN(C)C(=O)Nc2cccc3ccccc23)[C@H](C)CN([C@H](C)CO)C(=O)c2cc(NC(=O)C3CCCCC3)ccc2O1`, the cytotoxicity call is “active”. For `C[C@H]1CN([C@@H](C)CO)C(=O)c2cc(NC(=O)Nc3cccc4ccccc34)ccc2O[C@H]1CN(C)C(=O)Nc1ccccc1` the value was “active”.
